Source: PubChem BioAssay
The source made the active and inactive calls.

test: small-molecule microarray binders of probe aCHRDL2, primary screen, biochemical, biotinylated probe, 635/667 nm fluorescence (AID 1100); details: higher = more signal

Composite z-score, 1.27:
[N-]=[N+]=Nc1ccccc1[C@H]1OC(c2ccc(OCCCO)cc2)=N[C@@]1(CCS(=O)(=O)c1ccccc1)C(=O)N1CCCCC1

Composite z-score, 0.662:
O=C1NC(=O)C2C1C=CC(C(O)c1ccc(Br)cc1)N2Nc1ccccn1 (stereo unspecified)

Composite z-score, 0.171:
O=C1NC(=O)C2C1C=CC(C(O)c1c(F)cccc1Cl)N2Nc1ccccn1 (stereo unspecified)

test: splicing luciferase reporter signal modulators, primary screen, spliceosome inhibition project, cell-based, HEK293, splice +/- reporter (AID 1101); details: luminescence, 24 h, higher = more signal, called active from +8 up or from −8 down;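 also: HEK293 cells carrying a splicing-competent luciferase reporter gene; test concentration not given here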

z-score, inactive:
O=C1O[C@@H](c2ccccc2)[C@@H](c2ccccc2)N2[C@@H](c3ccc(O)cc3)[C@]3(C(=O)Nc4ccccc43)[C@@H](C(=O)Nc3nc4ccccc4s3)[C@H]12 0.641
C=C(COC)/C(=C/C[C@@H](OC(=O)c1ccncc1)c1cccc(OCCO)c1)c1cnc2ccccc2c1 -1.36
O=C1O[C@@H](c2ccccc2)[C@@H](c2ccccc2)N2[C@@H](c3ccccc3OCCO)[C@]3(C(=O)Nc4ccc(C#CCCO)cc43)[C@@H](C(=O)N3CCN(c4ncccn4)CC3)[C@H]12 -1.09
COC(=O)C[C@H]1O[C@]2(C(=O)N(C)c3ccccc32)[C@@H](C)[C@@H]1[Si](C)(C)c1ccc(C)cc1 -0.283
Cc1ccc(C(C)CC(O)C2C=CC3C(=O)N(c4ccccc4)C(=O)C3N2Nc2ccc(C(C)C)cc2)o1 (stereo unspecified) 1.46
C[n+]1ccc(CCCO)cc1 -0.164
C=C(COC)/C(=C/C[C@@H](OC(=O)c1ccncc1)c1ccc(CO)o1)c1cnc2ccccc2c1 0.773
CCOC(=O)[C@H]1C/C=C/C[C@H](C(=O)OCC)C(=O)O[C@H]2[C@@H](OC)O[C@H](CO)[C@@H](OC(=O)CCc3ccccc3)[C@@H]2OC1=O -0.389
CCCCC(=C=CC[C@@H](O)c1ccc(OCCO)cc1)C[C@@H](O)COCc1ccccc1 -0.784
CCCc1cccc(=O)o1 -0.396
COCC(=C=CC[C@H](O)c1ccc(OCCO)cc1)C[C@H](O)COCc1ccccc1 -1.11
O=C(NC1CC1)[C@@H]1c2ccccc2C(=O)N(Cc2ccccc2)[C@H]1c1ccc(CO)cc1 0.135
COCCOC(=O)N1C(=O)[C@@]2(c3cc(C#CC4=CCCCC4)ccc31)[C@H](C(=O)N1CCN(c3ncccn3)CC1)[C@H]1C(=O)O[C@H](c3ccccc3)[C@H](c3ccccc3)N1[C@@H]2c1ccc(O)cc1 0.345
O=C1C2C=CC(C(O)c3cc(C(F)(F)F)cc(C(F)(F)F)c3)N(Nc3ccc([N+](=O)[O-])cc3)C2C(=O)N1c1ccccc1 (stereo unspecified) 0.765
C=CCOC(=O)[C@@H]1[C@H]2C(=O)O[C@H](c3ccccc3)[C@H](c3ccccc3)N2[C@H](c2ccc(OCCOC(=O)[C@H]3C[C@H]4C(=O)N[C@@H](CCCCNC(C)=O)C(=O)N4[C@H]3c3cccc(OCCO)c3)cc2)[C@@]12C(=O)Nc1ccc(I)cc12 0.357
COC(=O)[C@@]1(Cc2ccccc2)[C@H]2c3cc(C(=O)N4CCCC4)n(C[C@H](O)CO)c3C[C@H]2CN1C(=O)c1ccccc1 0.797
COCCCNC(=O)[C@]1(CCC(=O)OC(C)(C)C)N=C(c2ccc(OCCCO)cc2)O[C@@H]1c1ccccc1 -0.307
COCCOC(=O)N1C(=O)[C@@]2(c3cc(C#CC4=CCCCC4)ccc31)[C@H](c1ccccc1OCCO)N1[C@H](c3ccccc3)[C@H](c3ccccc3)OC(=O)[C@H]1[C@@H]2C(=O)N1CCc2cc(OC)c(OC)cc2C1 -0.222
CC(C)(C)OC(=O)CC[C@]1(C(=O)N2CCOCC2)N=C(c2ccc(OCCCO)cc2)O[C@H]1c1ccccc1 0.12
COCCOC(=O)N1C(=O)[C@@]2(c3cc(C#CC4=CCCCC4)ccc31)[C@H](c1ccc(O)cc1)N1[C@H](c3ccccc3)[C@H](c3ccccc3)OC(=O)[C@H]1[C@@H]2C(=O)Nc1nc2ccccc2s1 0.51
CC1CC/C=C\[C@H]2OC34C=CCN(c5ccc6ccccc6c5)C(=O)[C@H]3N(C(CO)C(C)C)C(=O)[C@@H]4C2C(=O)O1 (stereo partly specified) 6.6e-05
CC(C)CNC(=O)[C@@H]1c2ccccc2C(=O)N(Cc2cc(F)cc(C(F)(F)F)c2)[C@H]1c1ccc(CO)cc1 -0.621
C=C[C@H](COC(C)=O)NS(=O)(=O)c1ccc(Br)cc1 0.485
